Shown are actives, neighbours in structure and some others; about 12% of the full set was active somewhere.
SARS PLpro yeast – inhibitors of SARS-CoV papain-like protease in yeast. S. cerevisiae expressing SARS-CoV PLpro, growth rescue. Potency, µM (series often up to 32.9 µM), for the others: at the highest dose activity, positive = growth rescue, usual class: activators. 330,000 compounds, 0.19% hits. AID 485353; calls by dose curve; also: 0% is about no effect; nearly all actives have a fitted effect of over 55% in size
AMA1 RON2 block – AMA1-RON2 (P. falciparum) interaction inhibition. Potency, µM (series often up to 58.2 µM), for the others: at the top dose activity change, negative = inhibition, usual class: inhibitors. 360,000 compounds, 0.2% hits. AlphaScreen AMA1-biotinylated RON2 peptide binding;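 also: 0% = vehicle wells and -100% = peptide control; nearly all actives have a fitted effect of over 45% in size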
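AMA1 (3D7) with his tag at 25 nM final met compounds first, then biotinylated RON2 peptide at 25 nM; detection used donor plus acceptor beads, 10 µg/mL apiece, read by AlphaScreen after 30 min at room temperature.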
Pf growth 48h – inhibits P. falciparum growth in the first generation, 48 h. P. falciparum luciferase growth in erythrocytes, 48 h. Potency, µM (top dose mostly 28.7 µM), inactives show at the highest dose activity change, negative = inhibition, most hits filed as inhibitors. 310,000 compounds, 5.9% hits; also: % is scaled to controls: 0 for no effect and ±100 for the full control effect
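Luminescence readout; reporter = integrated firefly luciferase in P. falciparum. RBC culture at 2% hematocrit, 0.1% parasitemia final, 37 C/5% CO2; decreased signal taken as growth inhibition.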
Pf growth 96h – inhibits malaria parasite growth, 96 h. 320,000 compounds, 6.9% hits. Potency, µM (doses to about 28.7 µM), without a hit: top-dose activity change, negative = inhibition, most hits filed as inhibitors. P. falciparum luciferase reporter growth, 96 h. AID 504834; also: % is scaled to controls: 0 for no effect and ±100 for the full control effect
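96 h incubation, 37 C, 5% CO2, of luciferase-reporter P. falciparum-infected RBCs (2% hematocrit, 0.05% parasitemia final) with test compounds; endpoint luminescence.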
HCV inhibitor – HCV inhibition; Huh7.5.1 HCVcc-Cre infection, luciferase reporter, 44 h; Potency, µM (titrated, usually from 41.8 µM), inactives show at the highest dose activity change, negative = inhibition, hits mostly inhibitors; 340,000 compounds, 3.4% hits; also: % is scaled to controls: 0 for no effect and ±100 for the full control effect
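A cell-based infection assay in which seeded cells (1,000 per well) receive test compound after 4 h, are inoculated with HCVcc-Cre at approximately 0.5 moi, and are incubated 44 h before luminescence detection.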
NS1 inh – inhibitors of influenza NS1 protein function; 270,000 compounds, 0.4% hits; Potency, µM (series often up to 46.1 µM), for the others: at the highest dose activity, positive = more growth; calls by dose curve; also: actives are rising curves; nearly all actives have a fitted effect of over 50% in size
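Compounds were scored for reversing the slow growth caused by influenza A NS1 in S. cerevisiae, measured by optical density at 600 nm. Assay medium contained 2% galactose at pH 6.0; NS1-free yeast of the same strain were the positive control.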
Numbers without * were called inactive; ? = inconclusive; nt = no result shown; [ ] = another dose, or the depositor's remark. Unless noted, calls follow the shape of the dose curve; as a rule, active = well fitted curve in the direction sought with a large enough effect; inconclusive = small, poorly fitted or top-dose-only effect, or another doubt; inactive = no such curve, though single readings can be large; an effect the other way counts as inactive or inconclusive. Potency is read from the fitted curve at half-maximal effect.

SMILES	SARS PLpro yeast	AMA1 RON2 block	Pf growth 48h	Pf growth 96h	HCV inhibitor	NS1 inh
CCOc1ccccc1NC(=O)C(=O)N/N=C/c1ccc([N+](=O)[O-])cc1	-1%	-8%	5%	54%	12%	nt
CC(C)(C)SCCNC(=O)/C=C/c1ccc(F)cc1	7%	-10%	?	-5%	3%	-13%
C[N+]1(CCC(=O)c2ccco2)CC2CCC(CC2)C1 (stereo unspecified)	nt	nt	nt	nt	nt	-3%
O=C(CCc1[nH]c2ccccc2c1Sc1ccccc1)NCCO	0%	-9%	?	?	6%	-8%
CCN1CCN(CCCNC(=O)c2cc3cc4ccc(OC)cc4nc3o2)CC1	-3%	10%	13µM*	45%	?	-8%
COc1ccc(NC(=O)Nc2cc(NC(=O)Nc3ccc(OC)cc3)c(C)nc2C)cc1	10%	6%	3%	37%	-1%	26%
COC(=O)c1c(NC(=O)CCS(=O)(=O)c2ccccc2)sc2c1CCN(C)C2	1%	6%	13µM*	?	-16%	7%
O=C(CS(=O)CC(=O)Nc1cccnc1)Nc1ccc(F)cc1 (stereo unspecified)	1%	9%	?	-2%	0%	5%
Cc1ccc2cc(CN(CC3CCCO3)C(=O)NC3CCCCC3)c(=O)[nH]c2c1C (stereo unspecified)	3%	2%	9%	3%	-29%	0%
Cc1ccc(CN(C)C(=O)c2ccccc2NC(=O)c2ccccc2)o1	-15%	10%	?	?	-3%	nt
COc1cc(-c2nnc(SCC(=O)N3CCCC3)o2)cc(OC)c1OC	2%	2%	?	57%	-5%	8%
CCOc1ccc(CN(C)CC(=O)Nc2ccc([N+](=O)[O-])cc2Cl)cc1	-10%	-8%	24%	-29%	?	-2%
O=C(c1ccc(S(=O)(=O)N2CCCCCC2)cc1)N1CCC(CN2C(=O)c3cccc4cccc(c34)C2=O)CC1	1%	0%	?	-38%	10µM*	-9%
COc1ccc(NS(=O)(=O)c2cccc(C(=O)NCc3cccnc3)c2)cc1	0%	83%	?	-3%	-20%	nt
COc1ccc(C(C)=O)cc1CSc1nnc(Nc2ccc(C)cc2)s1	-4%	-7%	?	?	?	-7%
CC(=O)Nc1ccc(NC(=O)c2ccc(N(C)S(=O)(=O)c3ccc(C)cc3)cc2)cc1	3%	-15%	1%	10µM*	-13%	3%
CCOc1ccc(-c2nnn(CC(=O)NCc3ccc(F)cc3)n2)cc1OCC	3%	-1%	2%	?	-5%	-3%
C=CCc1ccccc1OCC(O)CNC1CCCC1 (stereo unspecified)	-2%	1%	?	?	-11%	3%
CCOC(=O)c1c(-c2ccccc2)oc2ccc(OC(C)C(=O)O)cc12 (stereo unspecified)	-1%	5%	-11%	32%	11%	-7%
O=C(c1ccco1)N(CCCN1CCOCC1)c1nc(-c2ccc(F)cc2)cs1	-1%	-22%	?	-6%	11µM*	-80%
Nc1nn(S(=O)(=O)c2ccccc2)cc1-c1cccc([N+](=O)[O-])c1	-4%	-14%	10µM*	20%	?	nt
Cn1c(CNC(=O)c2cccs2)nnc1SCC(=O)Nc1ccc(Cl)cc1	19%	9%	12µM*	?	-5%	-11%
COc1ccc(NC(=O)C(C)N=C2NS(=O)(=O)c3ccccc32)cc1S(N)(=O)=O (stereo unspecified)	0%	-6%	-5%	9%	?	nt
O=C(N/N=C\c1ccc([N+](=O)[O-])s1)c1cncc(Br)c1	-42%	26%	8.3µM*	3.3µM*	10µM*	-41%
CCOc1ccc(OCCOCCN2CCOCC2)cc1	-2%	24%	nt	26%	23%	-8%
SMILES	SARS PLpro yeast	AMA1 RON2 block	Pf growth 48h	Pf growth 96h	HCV inhibitor	NS1 inh
CN(Cc1ccccc1)C(=O)c1[nH]cnc1C(=O)N[C@@H](CCCCNC(=O)OC(C)(C)C)C(=O)OC(C)(C)C	-1%	113%	?	8.3µM*	-5%	6%
CC(C)NC(=S)N/N=C/c1sc(N2CCCCC2)nc1-c1cccs1	?	18%[11.6 µM]	0%	0.83µM*	?	24%
COc1ccc(S(=O)(=O)N2CCN(CC(=O)c3[nH]c(C)c(C(C)=O)c3C)CC2)cc1OC	-2%	3%	?	?	-8%	nt
O=C(CN(Cc1cccs1)C(=O)CCC(=O)Nc1ccccn1)NCc1ccccc1	1%	-21%	2%	57%	-2%	-4%
Cc1ccc(-c2c(C)sc3nc(CN4CCN(CC(=O)NC5CC5)CC4)[nH]c(=O)c23)cc1	-4%	36%	10µM*	?	-1%	nt
O=C(C[n+]1cc(-c2ccccc2)n2c1CCCCC2)c1ccc(Br)cc1	0%	-4%	1.7µM*	33%	?	-1%
COc1cc(/C=C2\C(=N)N3N=CSC3=NC2=O)ccc1OS(=O)(=O)c1ccccc1[N+](=O)[O-]	-1%	36%	-12%	4.1µM*	-5%	0%
NS(=O)(=O)c1ccc(N=Nc2c(O)c(C(=O)O)cc3ccccc23)cc1	1%	8%	?	10µM*	?	-3%
COc1ccc(CCN2CC(C(=O)OCc3ccccc3Cl)CC2=O)cc1OC (stereo unspecified)	nt	4%	nt	nt	4%	nt
CC(=O)N1CCc2cc(Br)cc(S(=O)(=O)N3CCCCC3)c21	-10%	-16%	2.6µM*	?	0%	14%
COc1ccc(CCN(C)Cc2ccc(OC)c(OCc3ccccc3)c2)cc1OC	-6%	-13%	?	10µM*	-25%	-1%
CC(C)(C)OC(=O)N(CCc1ccccc1)Cc1cccc(OCc2cccc(NC(=O)C3CCC3)c2)c1	nt	0%	nt	nt	-5%[8.37 µM]	nt
COc1cc(OC)cc(Oc2ccc(S(=O)(=O)N3CCCCC3)cc2[N+](=O)[O-])c1	0%	-3%	8.3µM*	?	?	19%
CCCCN(C(=O)CSc1nn(-c2ccc(F)cc2)c(=S)s1)c1c(N)n(CCCC)c(=O)[nH]c1=O	4%	-15%	?	13µM*	?	nt
Cc1nn(Cc2ccccc2Cl)c2sc(C(=O)Nc3ccccc3N3CCOCC3)cc12	-4%	0%	?	?	13µM*	28%
CC(C)(C)[C@H]1COC(=O)[C@@H](Cc2ccc(F)cc2)CC/C=C/C[C@@H](CC(=O)N[C@H](CO)Cc2ccccc2)C(=O)N1	-4%	4%	nt	nt	-17%	nt
Oc1ccc(Cl)cc1CNc1cnc2ccccc2c1	-2%	15%	-22%	2.6µM*	?	-8%
CC(=O)c1sc(NC(=O)C2CCN(c3ncnc4sc(C)c(C)c34)CC2)nc1-c1ccccc1	nt	-22%	9.3µM*	?	?	nt
CC1(C)CC(=O)c2c(O)c(-c3ccccc3)c(=O)n(-c3ccccc3)c2C1	15%	-3%	1%	?	1%	9%
CC(=O)c1c(O)ccc2c(-c3ccccc3)cc(=O)oc12	12%	15%	12%	15%	15%	-29%
COc1cccc(CN2CCC(n3nccc3NC(=O)CCOc3ccccc3)CC2)c1	-1%	-11%	?	3.3µM*	-10%	-8%

Screens (PubChem)
